The source made the active and inactive calls. Rule for the calls: active = hit-call score of the fitted dose curve at least 0.9, where 1 is the maximum; inactive = score below 0.9.
Experiment: ATG_E_Box_CIS: Attagene CIS-FACTORIAL HepG2 Assay for human Enhancer Box (E-box) (AID 2282936)
Conditions: HepG2 E-box cis-reporter transcription, actives raise or lower the signal
How it was run: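 HepG2 cells transiently transfected with multiplexed cis-element reporter units sensing endogenous transcription factor activity; 24 h compound exposure. Reporter mRNA measured by RT-PCR, 6-FAM primer extension, HpaI digestion and capillary electrophoresis; bidirectional fit versus DMSO.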

outcome, inactive:
O=C(O)CC(O)C(=O)O (stereo unspecified)
CC(C)=CCCC(C)=CC=O
C=CC(=C)CCC=C(C)C
CC[C@H]1OC(=O)[C@H](C)[C@@H](O[C@H]2C[C@@](C)(OC)[C@@H](O)[C@H](C)O2)[C@H](C)[C@@H](O[C@@H]2O[C@H](C)C[C@H](N(C)C)[C@H]2O)[C@](C)(O)C[C@@H](C)C(=O)[C@H](C)[C@@H](O)[C@]1(C)O
O=C1CCC(N2C(=O)c3ccccc3C2=O)C(=O)N1 (stereo unspecified)
C[C@](N)(Cc1ccc(O)c(O)c1)C(=O)O
Nc1cccc(N)c1
Cn1c(=O)c2c(ncn2C)n(C)c1=O
Nc1nc2ncc(CNc3ccc(C(=O)N[C@@H](CCC(=O)O)C(=O)O)cc3)nc2c(=O)[nH]1
CC(=O)OCCC(C)C
O=P(OC(CCl)CCl)(OC(CCl)CCl)OC(CCl)CCl
CCCC(=O)OCC
COc1cccc(-c2ccc(/C=C\CN3CCCCCC3)cc2Cl)c1
O=C(OC[C@H]1O[C@@H](OC(=O)c2cc(O)c(O)c(OC(=O)c3cc(O)c(O)c(O)c3)c2)[C@H](OC(=O)c2cc(O)c(O)c(OC(=O)c3cc(O)c(O)c(O)c3)c2)[C@@H](OC(=O)c2cc(O)c(O)c(OC(=O)c3cc(O)c(O)c(O)c3)c2)[C@@H]1OC(=O)c1cc(O)c(O)c(OC(=O)c2cc(O)c(O)c(O)c2)c1)c1cc(O)c(O)c(OC(=O)c2cc(O)c(O)c(O)c2)c1
CCOCCOCCOCCO
O=C(O)c1cccc(N(Cc2cccnc2)c2ccc(OC(F)F)c(OC(F)F)c2)c1

Source: PubChem BioAssay (EPA / NIEHS)
